Bioassay records as filed in PubChem BioAssay.
An excerpt weighted towards active compounds, which were near 4.1% of everything screened.
tim23-1 inh: growth inhibitors of tim23-1 mutant yeast; S. cerevisiae tim23-1 growth, BacTiter-Glo luminescence, 24 h; inhibition, % at 20 µM; AID 463212; 330,000 tested, 1.3% active;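 active = growth inhibition of the mutant yeast at or above 50%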;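 note: temperature-sensitive mutant grown at 25 °C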
TIM10 inh: TIM10 yeast growth inhibition; S. cerevisiae TIM10 strain growth, BacTiter-Glo luminescence, 24 h; inhibition, % at 10 µM; 330,000 tested, 1.4% active; AID 463195;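 active = inhibition of 40% or more at the single tested concentration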;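 note: wild-type TIM10 isogenic control strain grown at permissive 25 °C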
tim10-1 inh: tim10-1 yeast growth inhibition. S. cerevisiae tim10-1 ts strain growth, BacTiter-Glo, 24 h. inhibition, % at 20 µM. 330,000 tested, 2.2% active;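 active = inhibition of at least 40%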;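 note: mutant grown at 25 °C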
NALP1 inh: NALP1 inhibition | inhibition, % at 10 µM | S. cerevisiae NALP1/ASC/caspase-1 growth, X-gal OD620, 72 h | AID 2071 | 280,000 tested, 0.61% active; in the data active = inhibition mostly above about 24%, no sharp cut-off; inactive = mostly below about 32%
NLRP3 yeast inh: blocks the NALP3 inflammasome reconstituted in yeast; Yeast reconstituted NLRP3/ASC/caspase-1, beta-gal luminescence, 24 h; inhibition, % at 10 µM; 330,000 tested, 0.39% active;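 active = inhibition of 50% or more; inactive = inhibition below 50%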
PfHsp90 set2: inhibits growth of yeast expressing Plasmodium falciparum Hsp90; S. cerevisiae expressing PfHsp90, BacTiter-Glo ATP, 48 h; yeast lacking PDR1 and PDR3 efflux regulators; inhibition, % at 9.4 µM; 310,000 tested, 0.32% active;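 active = every replicate shows inhibition above about 80%, whatever the replicate mean, limit read from the data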
tim10-1 confirm: confirmation of tim10-1 mutant yeast growth inhibitors; 7,400 tested, 56% active; AID 463213; inhibition, % at 20 µM; S. cerevisiae tim10-1 ts strain growth, BacTiter-Glo, 24 h; shares compounds with tim10-1 inh;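 active = inhibition of yeast growth at or above a set limit in either of two repeat tests at 20 µM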;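 note: tim10-1 mutant grown at permissive 25 °C to find synthetic lethal compounds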
Of the large screens only hits and unclear results are named; the others gave an inactive call (follow-up assays come after a bar, where shown).

Nc1c(C(=O)c2ccccc2)sc2snc(SCC(=O)c3ccccc3)c12	tim10-1 inh 62.2 | tim10-1 confirm 66.5
O=C(O)CC/C(=N\Nc1ccc(Cl)cc1)c1cccs1	tim10-1 inh 41 | tim10-1 confirm inactive
Cc1ccc(CNC(=O)COc2ccc(S(=O)(=O)N3CCCC3)cc2)cc1	none
Cc1cc(N)n2ncc(-c3ccc(F)cc3)c2n1	tim10-1 inh 50 | tim10-1 confirm 39
CC(C)CCn1c(SCC(=O)NC2CC2)nc2cc(Cl)ccc2c1=O	none (no result: NALP1 inh)
CCC(C)c1ccc(NC(=S)Nc2ccc(OC)cc2C)cc1 (stereo not drawn)	tim10-1 inh 45 | tim10-1 confirm 36
CCCc1[nH][nH]c(=O)c1C(c1ccc(Cl)cc1)C(C#N)C#N (stereo not drawn)	tim10-1 inh 46 | tim10-1 confirm inactive
CC(C)N(C(=O)[C@H]1C[C@H](CC(=O)NCCCn2ccnc2)C(=O)N2CCc3c([nH]c4cc(CCC(=O)N(C)C)ccc34)[C@]12C)C(C)C	none (no result: NALP1 inh, NLRP3 yeast inh)
COc1cc(/C=C/C(=O)CC(=O)/C=C/c2ccc(O)c(OC)c2)ccc1O	none (no result: NLRP3 yeast inh) | tim10-1 confirm 39
CN1CCN(c2ccccc2/C=C2/C(=O)Nc3ccccc32)CC1	none
CCc1nc2ccc(C(=O)NCCc3ccc(OC)cc3)cc2nc1CC	tim10-1 inh 40.5 | tim10-1 confirm inactive
CN1/C(=C\C(=O)COC(=O)CNC(=O)c2ccc3ccccc3c2)C(C)(C)c2ccccc21	tim10-1 inh 43.9 | tim10-1 confirm inactive
N#C/C(=C/c1ccc(N2CCCCCC2)o1)c1cccc(F)c1	tim10-1 inh 61 | tim10-1 confirm 57
Cc1ccc(-c2cc(=O)[nH][nH]2)c(C)c1	tim10-1 inh 44 | tim10-1 confirm inactive
Cc1noc(C)c1S(=O)(=O)Nc1ccc2c(c1)C(=O)N([C@H](C)CO)C[C@H](C)[C@@H](CN(C)Cc1ccc(C(=O)O)cc1)O2	none (no result: NALP1 inh)
Cc1ccc(-n2c(SCC(=O)N(C)C3CCS(=O)(=O)C3)nc3ccccc3c2=O)c(C)c1 (stereo not drawn)	none (no result: NALP1 inh)
CCC1CN(C(=O)NCc2ccc(F)cc2)c2cc(C)ccc2O1 (stereo not drawn)	tim10-1 inh 41.3 | tim10-1 confirm inactive
CC(C)=C1C2CCC1C(C(=O)NCCc1ccccc1)C2C(=O)O (stereo not drawn)	tim10-1 inh 44 | tim10-1 confirm inactive
COc1ccc(-c2[nH]ncc2-c2ccc3c(c2)OCCO3)c(O)c1	tim10-1 inh 40 (no result: PfHsp90 set2) | tim10-1 confirm inactive
CCOC(=O)N1CCN(C2=C(NS(=O)(=O)c3ccc(C)cc3)C(=O)c3ccccc3C2=O)CC1	tim10-1 inh 48.8 | tim10-1 confirm inactive
CCN(C1CCCCC1)S(=O)(=O)c1cc(C)ccc1OC	tim10-1 inh 43 | tim10-1 confirm inactive
COc1cc(SC)ccc1C(=O)NCCCn1ccnc1	none
Cc1c(N2C(=O)/C(=C/c3ccccc3)SC2=S)c(=O)n(-c2ccccc2)n1C	none
Cc1nc2c(-c3ccc(F)cc3)cnn2c(N)c1-c1ccc(F)cc1	none
COc1ccc(CN2CCN(C(=O)Cn3ncn4cccc4c3=O)CC2)c(OC)c1OC	none
COc1ccc(OC)c(S(=O)(=O)NCC(c2ccco2)N2CCc3ccccc3C2)c1 (stereo not drawn)	none (no result: NALP1 inh, PfHsp90 set2)
Oc1ccc(Br)cc1-c1cc(-c2ccc(Cl)cc2)n[nH]1	none
Cc1cc(OCC(=O)N2CCc3ccccc3C2)c2c(-c3ccccc3)cc(=O)oc2c1	tim10-1 inh 46 | tim10-1 confirm inactive
Cc1cc(C(=O)N2CCN(C(c3ccccc3)c3ccccc3)CC2)no1	tim10-1 inh 41 | tim10-1 confirm inactive
COc1ccc2ccccc2c1/C=N/NC(=S)Nc1cc(S(=O)(=O)N2CCOCC2)ccc1N1CCOCC1	none
S=C(NCc1ccco1)N1CCN(c2ccc(Cl)cc2)CC1	tim10-1 inh 49 | tim10-1 confirm inactive
CCCCn1c(SCC(=O)OCC)nc2c(sc(=S)n2-c2ccccc2OC)c1=O	none
Cc1cccc2cc3c(N)c(C(=O)N4CCOCC4)sc3nc12	tim10-1 inh 42 | tim10-1 confirm 34
Cc1ccc(S(=O)(=O)N2CCN(C(=O)COC(=O)c3ccccc3OC(F)F)CC2)c(C)c1	none (no result: tim23-1 inh, TIM10 inh, tim10-1 inh, NALP1 inh, NLRP3 yeast inh)
Cc1cc(N=Nc2ccc(Cl)cc2)cc(CN2CCOCC2)c1O	none
CCOc1ccc(/C=C(\C#N)C(=O)Nc2cccnc2)cc1	none
Cc1ccc(-c2csc3nc[nH]c(=O)c23)c(C)c1	none
CCOC(=O)c1ccc(NC(=S)N2CCSC2c2ccc(Br)cc2)cc1 (stereo not drawn)	tim10-1 inh 40 | tim10-1 confirm inactive
COc1ccc(CCNC(=O)CCCn2ncn3c(cc4occc43)c2=O)c(OC)c1	none
O=C(O)c1ccc(OS(=O)(=O)c2ccc(Cl)s2)c(Cl)c1	none (no result: NALP1 inh)
CCOC(=O)c1ccc2[nH]c3c(c2c1)CCCC3O (stereo not drawn)	none
CN(C)CCCN(C(=O)c1ccc(S(=O)(=O)N2CCc3ccccc3C2)cc1)c1nc2c(F)cc(F)cc2s1	tim10-1 inh 42.0 (no result: NALP1 inh) | tim10-1 confirm 35.3
COc1ccc(S(=O)(=O)N/N=C(/C)c2ccc(Cl)cc2)cc1	tim10-1 inh 52.1 (no result: PfHsp90 set2) | tim10-1 confirm 43.6
CC1CCN(c2nc(Cl)nc(Nc3ccc([N+](=O)[O-])cc3)n2)CC1	tim10-1 inh 46, PfHsp90 set2 98 | tim10-1 confirm inactive
Cc1cc(C(=O)COc2ccccc2[N+](=O)[O-])c(C)n1C1CC1	tim10-1 inh 44 | tim10-1 confirm inactive
Cc1ccc(C)c(NC(=O)CN2C(=O)CC(C)S(=O)(=O)c3ccccc32)c1 (stereo not drawn)	none
O=C(C1CCN(c2nc(-c3ccccc3)nc3c2CCC3)CC1)N1CCCC1	none
CC(C)Oc1cccc(C(=O)C2CCCN(C(=O)c3ccnn3C)C2)c1 (stereo not drawn)	none
Cc1c(C(=O)NCC2COc3ccccc3O2)oc2ccc(S(=O)(=O)N3CC(C)CC(C)C3)cc12 (stereo not drawn)	none
Oc1ccc(-c2nccc(-c3ccc(Cl)cc3)n2)cc1	tim10-1 inh 42 | tim10-1 confirm 43
CCOC(=O)c1sc2nc(C)cc(C)c2c1N	none (no result: PfHsp90 set2)
COc1ccc(C=CC(=O)c2ccc(OC)c(OC)c2O)cc1OC	none (no result: tim23-1 inh, TIM10 inh, tim10-1 inh, NALP1 inh, NLRP3 yeast inh)
COc1ccccc1NC(=O)N1CCCC1C(=O)NCCc1ccccc1 (stereo not drawn)	none
O=C(Nc1cc(Sc2ccccn2)cc([N+](=O)[O-])c1)c1cccc(F)c1	tim10-1 inh 44 | tim10-1 confirm 53
Cc1cc(NC(=S)N(CCN2CCOCC2)Cc2ccccc2F)ccc1Cl	tim10-1 inh 44 | tim10-1 confirm inactive
CN(Cc1ccccc1)C(=O)c1cccc(NC(=O)Cc2cccc([N+](=O)[O-])c2)c1	none (no result: NALP1 inh)
COc1cc(OC)c(C(=O)Nc2ccc(S(=O)(=O)N3CCCCC3)cc2)cc1OC	none (no result: NALP1 inh)
CCSc1nc2c(cnn2-c2ccc(C)cc2)c(=O)[nH]1	tim10-1 inh 41 | tim10-1 confirm inactive
